Measurements taken from PubChem BioAssay AID1621 (Southern Research Specialized Biocontainment Screening …, 2009).
Out of some 290,000 compounds screened, about 60 (0.02%) were called active. About 1% were inconclusive and are not listed. No rule for the calls is given here. Not all results are given here. Measured potencies and affinities stand elsewhere.

Test: inhibition of WNV-induced cytopathic effect – cell-based, CPE readout (AID 1621)
Settings: West Nile virus-infected cells, at 10 µM, stronger effect = higher value

SMILES | CPE inhibition
O=C(COc1ccc(S(=O)(=O)N2CCc3ccccc32)cc1Cl)NCc1ccccn1 | -0.17% (inactive)
CCOc1ccc(NC(=O)C(C)O)c(NS(=O)(=O)c2ccc(CCNC(C)=O)cc2)c1 (configuration not stated) | -0.27% (inactive)
O=C(CNS(=O)(=O)c1ccccc1)OCC(=O)c1ccc(Br)cc1 | -0.68% (inactive)
CCOC(=O)C1C(=O)CC(C)(O)C(C(=O)OCC)C1c1ccc(NC(C)=O)cc1 (configuration not stated) | 0% (inactive)
O=C1CSC(c2cn(-c3ccccc3)nc2-c2ccccc2)N1Cc1ccco1 (configuration not stated) | -0.03% (inactive)
O=C(NC1CCS(=O)(=O)C1)c1sc2ccccc2c1Cl (configuration not stated) | 1.04% (inactive)
CCCC1CCC(C(=O)Nn2cnc3ccccc3c2=O)CC1 (configuration not stated) | 0.33% (inactive)
Cc1[nH]c(=O)c(C#N)c(C)c1CCC(=O)NCc1ccc(Cl)cc1 | 0.96% (inactive)
Cc1nc(Cl)sc1C(=O)NC(C)c1ccc(Cl)cc1 (configuration not stated) | -0.9% (inactive)
O=C1CN(C(=O)c2ccc(Cl)nc2)c2ccccc2N1 | 0.17% (inactive)
CC(C)(C)c1ccc(NC(=O)CSc2nnc(-c3n[nH]c4ccccc34)o2)cc1 | 0.07% (inactive)
Cc1cc(C)c2nc(N3CCCC(C(=O)NCCN4CCOCC4)C3)sc2c1 (configuration not stated) | -0.73% (inactive)
Cc1cc(C)c2nc(N3CCCC(C(=O)NCCCN4CCOCC4)C3)sc2c1 (configuration not stated) | -0.13% (inactive)
COC(=O)c1ccccc1NC(=S)N(Cc1ccc2c(c1)OCO2)Cc1cc2cc(C)ccc2[nH]c1=O | 0.29% (inactive)
Cc1[nH]c(C(=O)O)c(C)c1C(=O)OC(C)C | 0.13% (inactive)
CC(C(=O)NC(C)(C)C)N1C(=O)c2cccc3cccc(c23)C1=O (configuration not stated) | -0.58% (inactive)
CN(C)CCNC(=O)c1c(NC(=O)c2ccccc2)sc2c1CCCC2 | 2.53% (inactive)
NCCNC(=O)c1c(NC(=O)c2ccccc2)sc2c1CCCC2 | -0.62% (inactive)
CCc1cccc(NC(=O)C2CCCN2S(=O)(=O)c2cccc3cccnc23)c1 (configuration not stated) | -0.25% (inactive)
Cc1cccc2c1-c1sc(C(=O)NCCCN3CCc4ccccc4C3)cc1CO2 | -0.65% (inactive)
O=C(NCc1cccs1)c1cc2c(s1)-c1ccccc1OC2 | 0.12% (inactive)
Cc1cccc2c1-c1sc(C(=O)NCCCN3CCCC(C)C3)cc1CO2 (configuration not stated) | -0.27% (inactive)
Cc1cccc2c1-c1sc(C(=O)NCCCN3CCC(C)CC3)cc1CO2 | 1.03% (inactive)

SMILES | CPE inhibition
O=C(NC1CC1)c1cc2c(s1)-c1ccccc1OC2 | 1.08% (inactive)
CCN1CCN(CCCNC(=O)c2cc3c(s2)-c2ccccc2OC3)CC1 | 35.2% (inactive)
CCCN1CCN(CCCNC(=O)c2cc3c(s2)-c2c(C)cccc2OC3)CC1 | -0.21% (inactive)
O=C(NCCCN1CCOCC1)c1cc2c(s1)-c1ccccc1OC2 | 0.21% (inactive)
CC1(C)SC2c3ccccc3C(=O)N2[C@@H]1C(=O)O (some centres not stated) | 1.57% (inactive)
COc1ccc(C2/C=C\CN(C(=O)OCc3ccccc3)CC(=O)N2Cc2ccc(F)cc2)cc1 (configuration not stated) | -0.53% (inactive)
O=c1c2ccccc2cnn1Cc1cccc(Br)c1 | 0% (inactive)
COc1ccc(-c2noc(N3CCCC(C(=O)Nc4cc(F)ccc4F)C3)n2)cc1 (configuration not stated) | -0.21% (inactive)
CCSc1nnc(Nc2ccccc2)s1 | 0.4% (inactive)
C/C(=N\NC(=O)c1nn(C)c(C)c1Br)c1ccc(NC(=O)c2ccc(C)s2)cc1 | -0.9% (inactive)
Cc1ccc(S(=O)(=O)NC(C)CCc2ccccc2)cc1 (configuration not stated) | -1.02% (inactive)
COc1cc2ccccc2cc1C(=O)NC(=S)Nc1nnn(C)n1 | 0.33% (inactive)
Cc1sc(/C=C2\C(=O)ON=C2c2ccccc2)cc1Br | 0.35% (inactive)
CC(C)NC(=O)c1ccc(-c2ccc(Cl)c(C(F)(F)F)c2)o1 | -0.86% (inactive)
CCOC(=O)C1C(c2cccs2)NC(=O)N(C)C1(O)C(F)(F)F (configuration not stated) | -0.41% (inactive)
COCCNC(=O)c1onc(CSc2cc(C)cc(C)c2)c1C(=O)NCCOC | 0.39% (inactive)
CCCCNC(=O)c1onc(CSc2cc(C)cc(C)c2)c1C(=O)NCCCC | -0.6% (inactive)
O=C(CC(=O)Nc1ccccc1C(=O)O)NNC(=O)Cc1ccccc1 | -0.29% (inactive)
CN(C)C(=O)N1CCN(c2nc(-c3ccccc3)cs2)CC1 | -0.36% (inactive)
O=C(CCCl)N1CCN(c2nc(-c3ccccc3)cs2)CC1 | 1.96% (inactive)
CCCNc1c(NC(=O)c2cccs2)c(=O)oc2ccccc12 | -0.26% (inactive)
Cc1ccc(NC(=O)C(C)N2C(=O)c3ccccc3C2=O)cc1C (configuration not stated) | 0.2% (inactive)
CCOC(=O)CN1C(=O)N[C@@H](c2cccc(C(F)(F)F)c2)[C@H](C(C)=O)[C@H]1C | -0.43% (inactive)

SMILES | CPE inhibition
CCN(CC)CCC(c1cc(OC)c(OC)c(OC)c1)c1c(OC)cc(OC)c2c(C)cc(=O)oc12 (configuration not stated) | -0.13% (inactive)
CCN(CC)CCC(c1ccc(N(C)C)cc1)c1c(OC)cc(OC)c2c(-c3ccccc3)cc(=O)oc12 (configuration not stated) | -0.46% (inactive)
CONC(=O)Nc1ccccc1[N+](=O)[O-] | 0.1% (inactive)
CCCC(=O)Nc1c(C(=O)OCC)[nH]c2ccccc12 | 0% (inactive)
CCOC(=O)c1[nH]c2ccccc2c1NC(=O)C(C)(C)C | 0.96% (inactive)
Cc1ccc(Sc2c(C)nn(C(=O)c3cccc(S(=O)(=O)N4CCOCC4)c3)c2C)cc1 | 0.04% (inactive)
O=C(Nc1ccc(S(=O)(=O)Nc2nccs2)cc1)c1ccc(=O)[nH]c1 | -0.06% (inactive)
CN1CCN(CC(=O)Nc2sc3c(c2C(=O)Nc2ccccc2)CCCC3)CC1 | 1.23% (inactive)
CCOc1ccc(NC(=O)c2c(NC(=O)CN3CCCC3)sc3c2CCC3)cc1 | -0.99% (inactive)
CCOC(=O)c1c(N)c2cc([N+](=O)[O-])ccc2n1C | 0.7% (inactive)
COCC(C)n1c(SCc2cc(C(=O)OC)c(C)o2)nc2ccccc2c1=O (configuration not stated) | -0.56% (inactive)
CC(=O)c1ccc(N2CCN(c3ccc(S(=O)(=O)NCCN(C)C)cc3[N+](=O)[O-])CC2)cc1 | -0.21% (inactive)
CC(=O)c1ccc(N2CCN(c3ccc(S(=O)(=O)NCCCN(C)C)cc3[N+](=O)[O-])CC2)cc1 | -2.19% (inactive)
COCCn1nnnc1C(c1cccs1)N1CCN2CCCC2C1 (configuration not stated) | 0.23% (inactive)
CCOC(=O)c1c(NC(=O)CSc2cccc[n+]2[O-])sc(C(=O)Nc2ccccc2)c1C | -0.77% (inactive)
CCOC(=O)c1c(N)sc(C(=O)Nc2ccccc2)c1C | -0.25% (inactive)
Cc1cnc(NC(=O)Cc2cccs2)s1 | 0.29% (inactive)
COc1ccc(C2c3sc(=O)[nH]c3SC3C4CCC(C4)C23)cc1OC (configuration not stated) | 0.48% (inactive)
O=C(c1cc2ncccn2n1)N1CCc2c([nH]c3ccccc23)C1c1ccccc1F (configuration not stated) | 2.67% (inactive)
CCc1cc(C(=O)N2CCc3c([nH]c4ccccc34)C2c2ccc(OC)cc2F)no1 (configuration not stated) | 19.3% (inactive)
C=CCn1c(SCC(=O)NNC(=O)Nc2ccc(C)cc2)nnc1-c1ccccc1 | 0.45% (inactive)
c1ccc2c(c1)CN1CCCC1=N2 | 0.51% (inactive)
O=C1CN2C(=Nc3ccc(Br)cc3C2c2ccccc2)CCN1 (configuration not stated) | -0.54% (inactive)

SMILES | CPE inhibition
CCN1CCc2nc3ccccc3c(C(=O)Nc3ccc(F)cc3)c2C1 | -0.07% (inactive)
Cc1ccc(OCC(O)Cn2c(N3CCCCC3)nc3c2c(=O)[nH]c(=O)n3C)cc1C (configuration not stated) | -0.27% (inactive)
CCOC(=O)NN1C(=O)c2ccccc2NC1c1ccccn1 (configuration not stated) | 0.09% (inactive)
O=C(Nc1ccccc1N1CCCC1)c1ccccc1Cl | -1.13% (inactive)
Cc1ccccc1/C=N/N1C(=O)CSC1=S | 0.91% (inactive)
Cc1ccc2[nH]c(=O)c(CN(CCCN(C)C)C(=O)Nc3cccc(Cl)c3)cc2c1 | -1.48% (inactive)
Cc1ccc2cc(CN(CCN(C)C)C(=O)Nc3ccc(Cl)cc3)c(=O)[nH]c2c1 | 2.9% (inactive)
NC(=O)c1ccc(NC(=O)CSc2nnc(-c3cccnc3)n2Cc2ccco2)cc1 | -0.08% (inactive)
c1ccc(COC2CCCN(Cc3nc(Cc4ccccc4)no3)C2)cc1 (configuration not stated) | -1.71% (inactive)
CC(=O)Oc1ccc2occ(-c3ccccc3)c2c1 | -0.4% (inactive)
CCN(CC)S(=O)(=O)c1ccc(NC(=O)c2cc(-c3ccccc3)nc3ccccc23)cc1 | -0.41% (inactive)
CCN(CC)S(=O)(=O)c1ccc(C(=O)O)cc1 | 0.13% (inactive)
CCOC(=O)C1(Cc2ccccc2C(F)(F)F)CCN(C2CCCC2)CC1 | -0.59% (inactive)
CCOC(=O)C1(Cc2ccccc2C(F)(F)F)CCN(C2CCN(C(C)=O)CC2)CC1 | -1.08% (inactive)
CC1CCC2C(=O)N(c3cccc(C(=O)Nc4ccccc4Cl)c3)C(=O)C2C1 (configuration not stated) | 0.29% (inactive)
Cc1ccc(S(=O)(=O)c2nc(-c3cccs3)oc2SCC(N)=O)cc1 | 2.11% (inactive)
COc1ccc2cc(-c3cc(C(=O)OCC(=O)Nc4c(C)n(C)n(-c5ccccc5)c4=O)c4ccccc4n3)ccc2c1 | -0.17% (inactive)
Cc1c(NC(=O)COC(=O)c2cc(-c3cccc4ccccc34)nc3ccccc23)c(=O)n(-c2ccccc2)n1C | -0.96% (inactive)
COc1ccc(NS(=O)(=O)c2ccc(O)c(NC(=O)c3ccc(S(=O)(=O)N4CCCCCC4)cc3)c2)cc1 | 2.03% (inactive)
COc1ccc(/C(N)=N/OC(=O)c2ccc(Br)o2)cc1 | 0% (inactive)
CCn1c(SCC(=O)C(C)(C)C)nnc1-c1cccnc1 | -0.07% (inactive)
CNC(=O)C1CCN(S(=O)(=O)c2c(C)noc2/C=C/c2ccccc2F)CC1 | -1% (inactive)
CCN(CCN(C)C)C(=O)C1CCN(S(=O)(=O)c2c(C)noc2/C=C/c2ccccc2F)CC1 | 0.04% (inactive)
